Among the data in PubChem BioAssay (NCATS) are Potency values, retold here.

SMILES strings stand for the structures. Inconclusive results are not listed. A call without a number means that no potency is given here. Active and inactive are the calls of the source. Calls follow the shape of the dose curve; as a rule, active = well fitted inhibition curve with a large enough effect; inconclusive = small, poorly fitted or top-dose-only effect; inactive = no such curve, though single readings can be large or run the other way.

The experiment has as its target Retinaldehyde dehydrogenase 3 (Homo sapiens) (UniProt P47895). The experiment is described as follows: qHTS for Inhibitors of the Aldehyde Dehydrogenase Family (ALDH1A3) Primary screen (AID 2061315). Conditions: ALDH inhibition qHTS; series mostly up to 56 µM. (Quantitative high-throughput screening tests each substance at several concentrations.)
For the compound `O=C(N[C@@H]1CC[C@@H](c2cccc(F)c2F)CN(CC(F)(F)F)C1=O)N1CCC(n2c(=O)[nH]c3ncccc32)CC1`, the Potency entry is “inactive”.
Consider `CCCCc1nc(Cl)c(CO)n1Cc1ccc(-c2ccccc2-c2nnn[nH]2)cc1`, for which the Potency entry is “inactive”.
The same measure for `Oc1ccccc1-c1cc(-c2ccccc2F)[nH]n1`: “inactive”.
The same measure for `O=C(NCCN1CCC(n2c(=O)[nH]c3ccccc32)CC1)c1ccc2ccccc2c1`: “inactive”; for `O=C(NCCCc1ccccc1)C1CCC(CNS(=O)(=O)c2cccc3nsnc23)CC1` (stereo unspecified): “inactive”; for `Cc1c(C(=O)Nc2ccc(N3CCC(N4CCOCC4)CC3)c(C#N)c2)cnn1-c1ccc(Cl)cc1`: “inactive”.
The entry for `CSc1ccc(C(=O)N[C@@H]2CCCC[C@@H]2NC(=O)CNC(=O)c2cc(C(F)(F)F)ccc2NC(=O)NC(C)C)cc1` is “inactive”; for `Cc1cc(C)nc(SCC(=O)Nc2ncc(Cc3cccc4ccccc34)s2)n1` it is “inactive”.
As to `CC1(C)C(=O)C(C)(C)c2cc(C(=O)Nc3ccc(C(=O)O)cc3)ccc21`, the Potency entry is “inactive”.
For `O=C1COc2nccc(-c3ccccc3F)c2CN1Cc1cc(C(F)(F)F)cc(C(F)(F)F)c1`, the Potency result is “inactive”.
The entry for `CC(c1ncncc1F)C(O)(Cn1cncn1)c1ccc(F)cc1F` (stereo unspecified) is “inactive”.
The same measure for `OC(CC1c2ccccc2-c2cncn21)C1CCCCC1` (stereo unspecified): “inactive”.
The same measure for `Cc1ccc(-c2c(-c3nn(C)c4ncnc(N5CC[C@H](N6CCCCC6)C5)c34)cnn2C)cc1`: “inactive”.
With `COc1cc(CCc2cc(NC(=O)c3ccc(N4CC(C)NC(C)C4)cc3)n[nH]2)cc(OC)c1` (stereo unspecified), the Potency entry was “inactive”.
Take `O=C(c1cn(Cc2cncn2Cc2ccc(Br)cc2)cc1-c1cccc2ccccc12)N1CCOCC1`: the Potency result was “inactive”.
The entry for `CC(=O)NCC(=O)N1C2CCC1c1cc(Nc3ncc(C(F)(F)F)c(NC4CCC4)n3)ccc12` (stereo unspecified) is “inactive”.
